S1P3 antagonist: antagonists of human S1P3 receptor. inhibition, % at 4.98 µM. Q99500. CHO S1P3 NFAT-BLA reporter, FRET fluorescence, antagonist mode. 170,000 compounds, 0.27% hits;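 active means inhibition above the plate cutoff, the mean inhibition of test wells on that plate plus 3 SD, cut at about 28% in these data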;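 further: cells challenged with S1P at its EC80 of 0.8 µM; blue over green emission ratio from cleaved BLA substrate after 4 h stimulation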
Redox H2O2 prof: compounds producing H2O2 with reducing agent – biochemical, NIH compound library profiling, artefact control for MLSCN library redox annotation, primary screen | 200,000 compounds, 0.03% hits | activation, % at 10 µM | AID 878 | DTT-dependent redox cycling H2O2, phenol red/HRP absorbance; 100% = 100 µM peroxide control, 0% = buffer;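 active means activation of at least 50% relative to the plate's high and low controls in the primary single-dose screen; inactive means activation below 50%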;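 further: compound incubated with DTT at 0.8 mM final as the reducing agent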
G6PDH CS: inhibits Leuconostoc G6PDH, flagging false hits in G6PDH-based assays. 200,000 compounds, 0.12% hits. Purified L. mesenteroides G6PDH, diaphorase/resazurin coupled fluorescence, 45 min. inhibition, % at 5 µM. AID 1020; in the data active means inhibition above about 50%
Tb hexokinase: T. brucei hexokinase 1 inhibition; 220,000 compounds, 0.11% hits; inhibition, % at 10 µM; AID 1430; recombinant TbHK1, G6PDH-coupled NADH A340;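 active means inhibition of 50% or more in the single-dose primary screen; inactive means inhibition below 50%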
p97 inhibitor: blocks human p97 ATPase activity; P55072; recombinant p97 ATPase, Kinase-Glo ATP luminescence, 3 h; inhibition, % at 8 µM; 220,000 compounds, 0.42% hits; AID 1481; in the data active means inhibition above about 15%
Target sequence (P55072 whole entry, looked up): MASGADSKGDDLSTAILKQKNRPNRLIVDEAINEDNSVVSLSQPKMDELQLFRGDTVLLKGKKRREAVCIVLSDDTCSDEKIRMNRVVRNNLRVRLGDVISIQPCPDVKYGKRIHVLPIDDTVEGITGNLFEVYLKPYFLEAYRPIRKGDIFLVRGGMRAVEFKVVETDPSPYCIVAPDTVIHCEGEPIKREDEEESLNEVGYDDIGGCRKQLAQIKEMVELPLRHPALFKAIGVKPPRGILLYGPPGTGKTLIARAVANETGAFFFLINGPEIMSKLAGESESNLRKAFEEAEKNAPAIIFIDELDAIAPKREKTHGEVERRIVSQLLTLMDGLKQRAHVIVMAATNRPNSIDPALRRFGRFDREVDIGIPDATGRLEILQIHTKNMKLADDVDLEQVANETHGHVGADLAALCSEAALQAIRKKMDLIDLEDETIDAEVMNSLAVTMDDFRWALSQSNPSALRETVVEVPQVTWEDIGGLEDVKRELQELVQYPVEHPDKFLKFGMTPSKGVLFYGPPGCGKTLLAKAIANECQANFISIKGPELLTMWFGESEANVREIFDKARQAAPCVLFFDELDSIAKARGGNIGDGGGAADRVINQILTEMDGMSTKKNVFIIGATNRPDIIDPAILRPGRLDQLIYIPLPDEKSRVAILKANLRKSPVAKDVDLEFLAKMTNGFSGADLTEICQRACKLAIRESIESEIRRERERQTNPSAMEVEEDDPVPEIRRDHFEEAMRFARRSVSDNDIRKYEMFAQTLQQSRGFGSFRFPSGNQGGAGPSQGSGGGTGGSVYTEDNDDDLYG
Numbers stand for hits. A selection: hits, their analogues and other compounds. The true share with any hit is near 0.84%.

What do the screens show for `Cc1ccc(S(=O)(=O)/N=c2\sccn2C)cc1`?
Redox H2O2 prof: inactive; G6PDH CS: inactive; Tb hexokinase: inactive; p97 inhibitor: inactive

Results for COc1ccc(S(=O)(=O)Nc2cc(C)ccn2)cc1OC ?
S1P3 antagonist: 115; Redox H2O2 prof: inactive; G6PDH CS: inactive; Tb hexokinase: inactive; p97 inhibitor: inactive

How did O=C1C(=O)c2c(C(=O)c3ccccc3)coc2-c2ccccc21 do in these assays?
Redox H2O2 prof: inactive; G6PDH CS: 61; Tb hexokinase: inactive; p97 inhibitor: inactive

What do the screens show for `Cc1ccc2ccc(C(Nc3ccccn3)c3ccccc3)c(O)c2n1` (configuration not stated)?
Redox H2O2 prof: inactive; G6PDH CS: inactive; Tb hexokinase: inactive; p97 inhibitor: inactive

What do the screens show for `Cc1ccc(C)c(C(=O)CN2C(=O)CCC2=O)c1`?
S1P3 antagonist: 75; Redox H2O2 prof: inactive; G6PDH CS: inactive; Tb hexokinase: inactive; p97 inhibitor: inactive

How did CC(=O)NC(c1ccc(C)cc1)c1cc([N+](=O)[O-])c2cccnc2c1O (configuration not stated) do in these assays?
S1P3 antagonist: inactive; Redox H2O2 prof: inactive; G6PDH CS: 61; Tb hexokinase: inactive; p97 inhibitor: inactive

What do the screens show for `CCOC(=O)c1[nH]c2ccccc2c1NC(=O)CC`?
S1P3 antagonist: 55; Redox H2O2 prof: inactive; G6PDH CS: inactive; Tb hexokinase: inactive; p97 inhibitor: inactive

What do the screens show for `Cc1cc(NC(=O)Cn2c(=O)c3c(ncn3CC(C)C)n(Cc3ccccc3)c2=O)no1`?
S1P3 antagonist: inactive; Redox H2O2 prof: inactive; G6PDH CS: inactive; Tb hexokinase: inactive; p97 inhibitor: inactive

How did O=C(O)CC1C(=O)NCCN1CCCc1ccccc1 (configuration not stated) do in these assays?
S1P3 antagonist: inactive; Redox H2O2 prof: inactive; G6PDH CS: inactive; Tb hexokinase: inactive; p97 inhibitor: inactive

What do the screens show for `CCCC(=O)NC(c1ccco1)c1cc([N+](=O)[O-])c2cccnc2c1O` (configuration not stated)?
S1P3 antagonist: inactive; Redox H2O2 prof: inactive; G6PDH CS: 56; Tb hexokinase: inactive; p97 inhibitor: inactive

What do the screens show for `COc1ccccc1-c1cc(C(=O)N/N=C/c2cccs2)c2ccccc2n1`?
Redox H2O2 prof: inactive; G6PDH CS: inactive; Tb hexokinase: inactive; p97 inhibitor: inactive

What do the screens show for `CCOC(=O)COc1cccc2c(=O)n(CC(=O)NCc3ccccc3)ccc12`?
S1P3 antagonist: inactive; Tb hexokinase: inactive; p97 inhibitor: inactive

What do the screens show for `COc1cc(C(Nc2ccccn2)c2ccc3ccc(C)nc3c2O)cc(OC)c1O` (configuration not stated)?
S1P3 antagonist: inactive; Redox H2O2 prof: inactive; G6PDH CS: 61; Tb hexokinase: inactive; p97 inhibitor: inactive

What do the screens show for `CC1(C)C(=O)Nc2ccccc2N1C(=O)COc1ncnc2c(Cl)cc(Cl)cc12`?
Redox H2O2 prof: inactive; G6PDH CS: inactive; Tb hexokinase: inactive; p97 inhibitor: inactive

How did Fc1ccc(NC(=S)Nc2cccc3cnccc23)cc1 do in these assays?
S1P3 antagonist: inactive; Redox H2O2 prof: inactive; G6PDH CS: 51; Tb hexokinase: inactive; p97 inhibitor: inactive

Results for Cc1ccc(/C=C2\SC(=S)N(/N=C/c3cc([N+](=O)[O-])ccc3O)C2=O)o1 ?
S1P3 antagonist: inactive; Redox H2O2 prof: inactive; G6PDH CS: inactive; Tb hexokinase: inactive; p97 inhibitor: 21

How did c1cc2c3c(cccc3c1)C(N1CCCCC1)=N2 do in these assays?
S1P3 antagonist: inactive; Redox H2O2 prof: inactive; G6PDH CS: 52; Tb hexokinase: inactive; p97 inhibitor: inactive

How did CCc1ccccc1NC1c2ccccc2C(=O)N1Cc1ccco1 (configuration not stated) do in these assays?
S1P3 antagonist: 75; Redox H2O2 prof: inactive; G6PDH CS: inactive; Tb hexokinase: inactive; p97 inhibitor: inactive

How did COc1ccc(C(=O)Nc2nccs2)cc1[N+](=O)[O-] do in these assays?
S1P3 antagonist: inactive; Redox H2O2 prof: inactive; G6PDH CS: inactive; Tb hexokinase: inactive; p97 inhibitor: inactive

How did CCc1noc(C)c1C(=O)N1CCCC(C(=O)c2cc(F)ccc2F)C1 (configuration not stated) do in these assays?
S1P3 antagonist: inactive; Redox H2O2 prof: inactive; G6PDH CS: inactive; Tb hexokinase: inactive; p97 inhibitor: inactive

What do the screens show for `CCCCN(C)C(=O)c1cn(C)c2ccc(S(=O)(=O)N(C)C)cc2c1=O`?
S1P3 antagonist: 87; Redox H2O2 prof: inactive; G6PDH CS: inactive; Tb hexokinase: inactive; p97 inhibitor: inactive

Results for Cc1nc2cnccc2n1C ?
S1P3 antagonist: inactive; Redox H2O2 prof: inactive; G6PDH CS: inactive; Tb hexokinase: inactive; p97 inhibitor: inactive

Results for COc1ccc(-c2cn3ccccc3n2)cc1[N+](=O)[O-] ?
S1P3 antagonist: inactive; Redox H2O2 prof: inactive; G6PDH CS: inactive; Tb hexokinase: inactive; p97 inhibitor: inactive

What do the screens show for `COC(=O)c1ccc(NC(=O)CN2CCN(S(=O)(=O)c3cc(Cl)ccc3OC)CC2)cc1`?
S1P3 antagonist: inactive; Redox H2O2 prof: inactive; G6PDH CS: inactive; Tb hexokinase: inactive; p97 inhibitor: inactive

Results for O=C1/C(=C/c2ccc(F)cc2)SC(=S)N1Nc1ncc(C(F)(F)F)cc1Cl ?
Redox H2O2 prof: inactive; G6PDH CS: inactive; Tb hexokinase: inactive; p97 inhibitor: 19

What do the screens show for `CCCC(=O)NC(c1ccc(OC)c(OC)c1)c1cc(Cl)c2cccnc2c1O` (configuration not stated)?
S1P3 antagonist: inactive; Redox H2O2 prof: inactive; G6PDH CS: inactive; Tb hexokinase: inactive; p97 inhibitor: inactive

Results for O=C(N/N=C/c1ccc([N+](=O)[O-])cc1)c1cc2ccccc2o1 ?
S1P3 antagonist: inactive; Tb hexokinase: inactive; p97 inhibitor: inactive

Results for Fc1cccc(-c2nnn3c2nc(Cl)c2ccccc23)c1 ?
S1P3 antagonist: inactive; Redox H2O2 prof: inactive; G6PDH CS: inactive; Tb hexokinase: inactive; p97 inhibitor: inactive

What do the screens show for `Cc1ccc(NC(=O)CN(C)C(=O)CSc2n[nH]c(N)n2)cc1`?
Redox H2O2 prof: inactive; G6PDH CS: inactive; Tb hexokinase: inactive; p97 inhibitor: inactive

How did CCC(Sc1nc(C)cc(=O)[nH]1)C(=O)Nc1ccc(Cl)cn1 (configuration not stated) do in these assays?
S1P3 antagonist: inactive; Redox H2O2 prof: inactive; G6PDH CS: inactive; Tb hexokinase: inactive; p97 inhibitor: 15

How did CCOc1ccccc1-c1c2cc(O)c(=O)cc-2oc2cc(O)c(O)cc12 do in these assays?
S1P3 antagonist: inactive; Redox H2O2 prof: inactive; G6PDH CS: inactive; Tb hexokinase: inactive; p97 inhibitor: inactive

Results for CCn1c(CNC(=O)Cc2ccc(OC)cc2)nnc1SCC(=O)Nc1nccs1 ?
S1P3 antagonist: 60; Redox H2O2 prof: inactive; G6PDH CS: inactive; Tb hexokinase: inactive; p97 inhibitor: inactive

What do the screens show for `CCOc1ccc(N2C(=O)CC(NC3CCCCNC3=O)C2=O)cc1` (configuration not stated)?
Redox H2O2 prof: inactive; G6PDH CS: inactive; Tb hexokinase: inactive; p97 inhibitor: inactive

Screening results from PubChem.
